Molecules are shown by their SMILES. Active and inactive are the calls of the source.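 Rule for the calls: active = NF-kB reporter IC50 at most 10 µM, IL-8 IC50 within fivefold of it with bacterial filtrate but not with TNF-alpha; inactive = the rest.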

The assay deals with Interleukin-8 (Homo sapiens) (UniProt P10145). Nature of the assay: inhibitors of NFkB activation in CF airway cells, SAR follow-up, KKLEB cells, panel, IL8 HTRF, NFkB-GFP (AID 651592).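 Note: immortalized cystic fibrosis airway epithelial KKLEB cells with an NF-kB GFP reporter.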 To be noted: PAF/TNFa-induced NFkB-GFP / IL8 HTRF, mean of runs. In general terms: TR-FRET usually uses a lanthanide donor and a delayed reading to cut background.
Interleukin-8 (Homo sapiens), sequence (P10145 whole entry, looked up): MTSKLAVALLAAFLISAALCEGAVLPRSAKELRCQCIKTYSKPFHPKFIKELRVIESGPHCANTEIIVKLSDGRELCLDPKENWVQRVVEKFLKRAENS
For the compound `O=C(Nc1ccc(N2CCN(C(=O)c3ccccc3)CC2)cc1)c1cncc(Br)c1`, the compound was called active.

Consider `O=C(Nc1ccc(N2CCN(C(=O)c3ccc(F)cc3)CC2)cc1)c1ccncc1`, for which the outcome was active.

Turning to `O=C(Nc1ccc(N2CCN(C(=O)c3ccc(F)cc3)CC2)cc1)c1ccccc1`, the outcome was active.

As for `O=C(Nc1ccc(N2CCN(C(=O)c3ccc(F)cc3)CC2)cc1)c1cncc(Br)c1`, the compound was called active.

Turning to `CCOc1ccc(NCc2cc3c(-c4ccc(OC)c(OC)c4)nn(-c4ccccc4)c3[nH]c2=O)cc1`, the result was active.

For the compound `O=C(Nc1ccc(N2CCN(C(=O)c3ccccc3Cl)CC2)cc1)c1cccnc1`, the compound was classed as active.

In the case of `O=C(Nc1ccc(N2CCN(C(=O)c3ccc(F)cc3)CC2)cc1)c1cccnc1`, the outcome was active.

For `CCOc1ccc(NCc2cc3c(C(C)(C)C)nn(-c4ccc(Cl)cc4)c3[nH]c2=O)cc1`, the result was active.

As for `CCOc1ccc(NCc2cc3c(C(C)(C)C)nn(-c4ccccc4)c3[nH]c2=O)cc1`, the outcome was active.

On to `O=C(Nc1ccc(N2CCN(C(=O)c3ccccc3Cl)CC2)cc1)c1cc(Br)cc(Br)c1`, for which the call was active.

As for `O=C(Nc1ccc(N2CCN(C(=O)c3ccccc3F)CC2)cc1)c1ccccc1`, the compound was classed as active.

For the compound `O=C(Nc1ccc(N2CCN(C(=O)c3ccc(F)cc3)CC2)cc1)c1cccc(Br)c1`, the compound was classed as active.

For `O=C(Nc1ccc(N2CCN(C(=O)c3ccccc3F)CC2)cc1)c1ccccn1`, the outcome was active.

With `O=C(Nc1ccc(N2CCN(C(=O)c3ccccc3Cl)CC2)cc1)c1ccccc1`, the compound was called inactive.

In the case of `CCOc1ccc(NCc2cc3c(-c4ccc(F)cc4)nn(-c4ccccc4)c3[nH]c2=O)cc1`, the outcome was active.

Consider `O=C(Nc1ccc(N2CCN(C(=O)c3ccccc3)CC2)cc1)c1ccncc1`, for which the result was active.

Turning to `O=C(Nc1ccc(N2CCN(C(=O)c3ccccc3F)CC2)cc1)c1cc(Br)cc(Br)c1`, the outcome was active.

Consider `O=C(Nc1ccc(N2CCN(C(=O)c3ccccc3)CC2)cc1)c1cccc(Br)c1`, for which the compound was called active.

In the case of `O=C(Nc1ccc(N2CCN(C(=O)c3ccccc3)CC2)cc1)c1ccccn1`, the result was active.

As for `O=C(Nc1ccc(N2CCN(C(=O)c3ccccc3)CC2)cc1)c1ccccc1`, the result was active.

Consider `O=C(Nc1ccc(N2CCN(C(=O)c3ccccc3)CC2)cc1)c1cc(Br)cc(Br)c1`, for which the compound was called active.

As to `O=C(Nc1ccc(N2CCN(C(=O)c3ccccc3F)CC2)cc1)c1ccncc1`, the call was active.

`O=C(Nc1ccc(N2CCN(C(=O)c3ccccc3)CC2)cc1)c1cccnc1`: the compound was classed as active.

Turning to `O=C(Nc1ccc(N2CCN(C(=O)c3ccc(F)cc3)CC2)cc1)c1cc(Br)cc(Br)c1`, the call was active.

Turning to `O=C(Nc1ccc(N2CCN(C(=O)c3ccc(F)cc3)CC2)cc1)c1ccccn1`, the call was active.

For `O=C(Nc1ccc(N2CCN(C(=O)c3ccccc3F)CC2)cc1)c1cccc(Br)c1`, the outcome was active.

Regarding `Cc1ccc(NCc2cc3c(C(C)(C)C)nn(-c4ccccc4)c3[nH]c2=O)cc1`, the call was active.

For `O=C(Nc1ccc(N2CCN(C(=O)c3ccccc3Cl)CC2)cc1)c1cncc(Br)c1`, the compound was called active.

Take `O=C(Nc1ccc(N2CCN(C(=O)c3ccccc3Cl)CC2)cc1)c1ccncc1`: the call was active.

In the case of `O=C(Nc1ccc(N2CCN(C(=O)c3ccccc3Cl)CC2)cc1)c1ccccn1`, the call was active.

With `O=C(Nc1ccc(N2CCN(C(=O)c3ccccc3F)CC2)cc1)c1cccnc1`, the call was active.

On to `CCOc1ccc(NCc2cc3c(C)nn(-c4ccccc4)c3[nH]c2=O)cc1`, for which the call was active.

With `O=C(Nc1ccc(N2CCN(C(=O)c3ccccc3Cl)CC2)cc1)c1cccc(Br)c1`, the result was active.

Consider `Cc1ccc(CNCc2cc3c(C(C)(C)C)nn(-c4ccccc4)c3[nH]c2=O)cc1`, for which the compound was classed as active.
